INS-1E GSIS act: primary screen for activators of insulin secretion dependent on glucose, INS-1E cells, GLuc reporter luminescence | AID 743287 | INS-1E GLuc reporter insulin secretion, 2-3 h | 370,000 tested, 0.61% active | activation, % at 16.6 µM;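 active = lowest replicate activation of at least 40%, so every replicate reaches that level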;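 also: 0% = median of neutral control wells and 100% = median of IBMX positive control wells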
AF4-AF9 inh: blocks AF4 peptide binding to human AF9; P42568; AlphaScreen, biotin-AF4 peptide binding to FLAG-AF9; inhibition, % at 10 µM; 350,000 tested, 0.47% active;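 active = every replicate reaching a set inhibition limit, whatever the replicate mean, cut at about 25% in these data; inconclusive = mean inhibition reaches that limit but some replicates miss it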;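 also: 0% = plate neutral control median and 100% = total signal loss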
Target sequence (P42568 whole entry, looked up): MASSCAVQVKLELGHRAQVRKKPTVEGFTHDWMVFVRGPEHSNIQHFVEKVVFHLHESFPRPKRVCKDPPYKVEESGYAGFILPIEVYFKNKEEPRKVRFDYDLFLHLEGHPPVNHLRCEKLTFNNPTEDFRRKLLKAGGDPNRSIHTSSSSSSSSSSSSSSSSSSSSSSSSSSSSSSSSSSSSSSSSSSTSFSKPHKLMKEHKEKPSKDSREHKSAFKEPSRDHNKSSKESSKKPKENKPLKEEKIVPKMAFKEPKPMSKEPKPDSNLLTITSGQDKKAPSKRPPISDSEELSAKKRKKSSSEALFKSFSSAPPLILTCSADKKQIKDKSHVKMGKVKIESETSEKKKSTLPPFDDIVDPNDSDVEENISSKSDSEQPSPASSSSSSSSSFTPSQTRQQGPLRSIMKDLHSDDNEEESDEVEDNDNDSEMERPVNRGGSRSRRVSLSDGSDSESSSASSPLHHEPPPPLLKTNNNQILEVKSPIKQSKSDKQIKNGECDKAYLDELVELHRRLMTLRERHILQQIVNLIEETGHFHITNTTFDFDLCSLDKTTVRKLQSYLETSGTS
HIV Env fusion: inhibitors of HIV Env-mediated cell fusion | inhibition, % at 12.3 µM | HeLa-JRFL Env/CEM21 cell fusion, luciferase | 360,000 tested, 1.1% active;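 active = mean replicate inhibition score of at least 50 and every replicate individually at or above 50; inconclusive = only one of the two criteria met; inactive = mean below 50 and not all replicates reaching 50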;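 also: 0% = plate neutral controls and 100% = maraviroc near 300 nM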
NSD2 HMT inh: NSD2 (human) methyltransferase inhibition | inhibition, % at 12.5 µM | O96028 | NSD2 peptide methylation, AlphaScreen, 120 min | 310,000 tested, 0.54% active; in the data active = inhibition above about 50%
PGC1a acetyl inh: PGC1a acetylation modulation, inhibitor mode; 350,000 tested, 0.17% active; U2OS PGC1a acetylation, AlphaScreen anti-acetyl-lysine; with virally co-expressed GCN5 acetyltransferase; AID 651687; inhibition, % at 15.6 µM;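 active = every replicate shows inhibition of at least 40%; inconclusive = mean inhibition at least 40% but some replicate below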;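 also: 0% = neutral control wells and 100% = positive control wells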
* = called active by the depositor; ? = inconclusive; . = not tested or not shown; [ ] = remark or other dose. Only some compounds are listed: those with a hit (about 2.1% of all), similar ones and a draw of the others.

SMILES	INS-1E GSIS act	AF4-AF9 inh	HIV Env fusion	NSD2 HMT inh	PGC1a acetyl inh
C=CCn1c(O)c(C(C)=NCCCN2CCOCC2)c(=O)[nH]c1=O	10	1	.	0	-4
CC[C@H]1c2ccccc2[C@@H]2CC[C@H]1N2c1ccccc1	-24	-2	17	.	.
O=c1cccc2n1CC1CC2CN(c2nc(N3CCCCC3)nc(N3CCCCC3)n2)C1 (configuration not stated)	-23	-5	82*	-1	3
CC(=O)OC1CC(OC2C(O)CC(OC3C(O)CC(OC4CCC5(C)C(CCC6C5CCC5(C)C(C7=CC(=O)OC7)C(O)CC65O)C4)OC3C)OC2C)OC(C)C1OC1OC(CO)C(O)C(O)C1O (configuration not stated)	-1	-2	85*	.	?
COc1ccc(CCNC2CCCCC2)cc1	0	2	10	16	.
C[C@]12CC[C@H]3[C@@H](CC[C@]4(O)C[C@@H](O)CC[C@]34C=O)[C@@]1(O)CC[C@@H]2C1=CC(=O)OC1	0	-3	-39	.	96*
CCc1cc2c(s1)N(CC(=O)OC)C(=O)CN=C2c1ccccc1OC	30	-2	1	-2	17
COC(=O)C1=C(c2ccc3ccccc3c2)C[C@@H]2CC[C@H]1N2C	0	.	9	.	15
O=Cc1cn(Cc2ccc(F)cc2)c2ccccc12	1	2	0	1	.
CC(C)(O)/C=C/C(=O)[C@](C)(O)C1[C@H](O)C[C@@]2(C)C3CC=C4C(C[C@H](O)[C@@H](O)C4(C)C)[C@]3(C)C(=O)C[C@]12C (some centres not stated)	.	.	.	.	65*
C=CCN1C(=O)/C(=C/c2cc(C)n(-c3ccccn3)c2C)C(=O)NC1=S	24	1	10	17	.
CN(c1ccc(O)cc1)c1ccc([N+](=O)[O-])c2nonc12	.	27*	-9	53*	11
CC1CCN(C(=O)C(C)Cl)CC1 (configuration not stated)	13	-2	6	-1	9
O=C(NCC1=C(c2ccc3ccccc3c2)C[C@@H]2CC[C@H]1N2Cc1ccco1)c1ccc([N+](=O)[O-])cc1	-12	28*	.	.	-6
CCOC(=O)c1cccc(-[n+]2c(-c3ccccc3)cc(-c3ccccc3)cc2-c2ccccc2)c1	-52	5	?	.	.
S=C(NCCc1ccccc1)N1Cc2cc(N3CCCCC3)ccc2-n2nncc2C1	-41	-1	75*	.	-6
O=C(NCC1=C(c2ccc3ccccc3c2)C[C@@H]2CC[C@H]1N2Cc1ccco1)c1ccncc1	-9	10	0	.	8
O=P(NC1CCCCC1)(Oc1ccccc1)Oc1ccccc1	.	0	15	0	-50
CC12CC[C@H]3[C@@H](CCC4(O)C[C@H](O)CCC34/C=N/NC(=O)c3ccccc3Cl)C1(O)CCC2C1=CC(=O)OC1 (some centres not stated)	3	-7	-17	.	-6
CCOC(=O)[C@]12Cc3c(cc(OC)c(OC)c3OC)[C@H]1N(Cc1ccccc1)C(=O)c1ccccc12	-9	3	64*	.	-12
COc1ccc(C(=O)OC2CC[C@@]3(C)C4CCC5[C@]6(O)CC(O)[C@@]7(O)C(CN8CC(C)CCC8[C@@]7(C)O)[C@]6(O)C[C@@]53O[C@]24O)cc1OC (some centres not stated)	46*	1	2	-4	.
O=C1NC2C(O)C(O)C(O)C(O)C2c2cc3c(c(O)c21)OCO3 (configuration not stated)	-29	-2	119*	-5	.
O=c1c2ccccc2nc(CN2CCCCCC2)n1-c1ccc(F)cc1	-4	.	71*	16	9
S=C(NCCc1ccccc1)N1Cc2cc(-c3ccccc3)ccc2-n2nncc2C1	-1	-5	15	.	-22
CCc1c(C)nc(N)nc1N1N=C1SCCOc1ccccc1	5	0	15	-5	-3
SMILES	INS-1E GSIS act	AF4-AF9 inh	HIV Env fusion	NSD2 HMT inh	PGC1a acetyl inh
COP(=S)(OC)SCN1C(=O)c2ccccc2C1=O	.	-5	-9	.	-5
Cc1cccc(C)c1NC(=O)c1cccn(Cc2ccc3c(c2)OC(F)(F)O3)c1=O	.	.	67*	-3	11
O=[N+]([O-])c1ccc(NCc2ccccc2)c2nonc12	3	-1	9	1	.
COC(=O)C1=C(c2ccc(OC(F)(F)F)cc2)C[C@@H]2CC[C@H]1N2C(=O)N1CCCC1	.	-16	58*	.	0
O=c1[nH]c(=O)n(CCC2=CCCCC2)c(O)c1/C=N/Nc1ccccc1	.	-1	17	-8	.
O=NN1CCCCC1	17	.	.	.	-2
O=C(O)c1cccc2c1NC(c1cccc([N+](=O)[O-])c1)C1CC(Sc3ccccc3[N+](=O)[O-])C(Cl)C21 (configuration not stated)	-37	27*	11	0	6
COc1cc(CNCCc2c[nH]c3ccccc23)cc(OC)c1	-6	11	61*	13	3
OCC[n+]1c2ccccc2nc2ccc(N3CCOCC3)cc21	.	2	34	82*	-5
CCC1C(c2ccccc2)NC(c2ccccc2)CC1(O)c1ccc(F)cc1 (configuration not stated)	-35	5	13	-1	-7
CCC(=NC(C)c1ccccc1)c1c(O)[nH]c(=O)[nH]c1=O (configuration not stated)	66*	4	3	4	.
O=C1CN=C(c2ccccc2)c2ccccc2N1Cc1ccc(C(F)(F)F)cc1	-37	.	76*	-9	-7
C/C(=N\N1CCCCCC1)c1c(O)n(-c2ccccc2)c(=O)[nH]c1=O	-2	.	13	1	.
COc1cc(CNCCc2c[nH]c3ccccc23)cc(OC)c1OC	21	6	-8	6	.
Fc1ccc(C(OCCN2CCN(CCCc3ccccc3)CC2)c2ccc(F)cc2)cc1	.	29*	71*	.	-18
COc1cc(C)c(-c2nc(CN3C[C@@H]4C[C@@H](C3)c3cccc(=O)n3C4)c(C)o2)cc1C	-22	-14	11	1	1
COc1cc(/C=C2\C(=O)NC(=O)N(CCc3ccc(F)cc3)C2=O)ccc1O	-8	-1	-34	20	.
CC(=O)OC1CC2(O)C3CCC4CC(O)CCC4(C)C3CCC2(C)C1C1=CC(=O)OC1 (configuration not stated)	-1	-1	102*	10	65*
COc1cccc(C(c2nnnn2-c2ccc3c(c2)OCCO3)N2CCC(n3c(=O)[nH]c4ccccc43)CC2)c1OC (configuration not stated)	17	-6	22	.	28
COc1ccc(-c2[nH]ncc2CNC(C)Cc2ccsc2)c(F)c1 (configuration not stated)	3	-4	44	1	.
CCCNC(=O)N1[C@@H]2Cn3c(ccc(-c4cccc(C(=O)N(C)C)c4)c3=O)[C@H]1[C@@H](C(=O)O)[C@@H]2CO	8	-5	.	.	6
CC1OC(OC2C(O)CC(OC3C(O)CC(OC4CCC5(C)C(CCC6C5CCC5(C)C(C7=CC(=O)OC7)C(O)CC65O)C4)OC3C)OC2C)CC(O)C1O (configuration not stated)	4	-2	63*	4	.

Screening data as filed in PubChem.
